Laboratory results taken from ChEMBL document CHEMBL3988442, “University of Dundee, Small-Polar-MMV Screening Library” (2021).
For some of these results: Measured potencies and affinities stand elsewhere.

How the values were obtained:
Set-up in all cases: scale not given: direction of the effect not stated beside the values
[1] = target: Protein translocase subunit SecA (Escherichia coli (strain K12)) (UniProt P10408); test: Assay to Identify E. coli SecA ATPase Inhibitors; type: functional; conditions: 30 µM
[2] = target: T1, Ubiquitin-activating enzyme e1, putative (Leishmania donovani (strain BPK282A1)) (UniProt E9BSI1); test: Leishmania donovani Ubiquitin Activating Enzyme (LdE1); type: functional; conditions: 30 µM
T1 sequence (whole entry): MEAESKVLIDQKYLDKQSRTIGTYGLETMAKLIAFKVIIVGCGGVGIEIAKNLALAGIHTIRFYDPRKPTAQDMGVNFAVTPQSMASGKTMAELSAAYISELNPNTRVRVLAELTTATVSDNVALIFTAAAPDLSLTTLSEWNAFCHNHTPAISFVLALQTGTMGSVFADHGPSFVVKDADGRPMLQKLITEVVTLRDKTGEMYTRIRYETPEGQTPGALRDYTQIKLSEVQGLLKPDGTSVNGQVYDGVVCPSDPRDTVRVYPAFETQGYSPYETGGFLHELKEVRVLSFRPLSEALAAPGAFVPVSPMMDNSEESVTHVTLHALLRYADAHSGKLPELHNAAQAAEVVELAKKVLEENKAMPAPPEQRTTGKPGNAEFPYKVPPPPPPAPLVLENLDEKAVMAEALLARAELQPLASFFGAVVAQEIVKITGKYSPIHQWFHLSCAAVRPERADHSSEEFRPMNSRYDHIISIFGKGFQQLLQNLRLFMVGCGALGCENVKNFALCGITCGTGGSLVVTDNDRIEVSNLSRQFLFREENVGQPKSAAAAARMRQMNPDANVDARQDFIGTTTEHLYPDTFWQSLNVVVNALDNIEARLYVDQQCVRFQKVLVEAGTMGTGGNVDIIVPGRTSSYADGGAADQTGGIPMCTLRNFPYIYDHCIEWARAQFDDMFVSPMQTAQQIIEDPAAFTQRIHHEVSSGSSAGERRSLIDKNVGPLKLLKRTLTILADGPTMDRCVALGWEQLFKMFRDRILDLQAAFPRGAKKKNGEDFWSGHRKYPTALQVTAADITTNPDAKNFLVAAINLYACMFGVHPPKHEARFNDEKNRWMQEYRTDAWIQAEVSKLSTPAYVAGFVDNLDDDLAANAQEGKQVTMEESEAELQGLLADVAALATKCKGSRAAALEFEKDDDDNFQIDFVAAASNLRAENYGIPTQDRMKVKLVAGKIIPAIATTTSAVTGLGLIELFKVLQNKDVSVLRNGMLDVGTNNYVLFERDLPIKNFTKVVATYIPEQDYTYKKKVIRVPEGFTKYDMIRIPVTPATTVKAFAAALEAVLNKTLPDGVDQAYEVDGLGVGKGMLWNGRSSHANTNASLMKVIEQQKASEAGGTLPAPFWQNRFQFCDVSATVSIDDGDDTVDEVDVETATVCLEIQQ

[3] = target: AMP-activated protein kinase, AMPK (Homo sapiens) (UniProt P54646+O43741+P54619+Q9UGJ0+Q9Y478+Q13131+Q9UGI9); test: AMP-dependent Kinase enzyme assay. An in vitro enzyme assay that detects ADP turnover that is directly proportional to AMPK activity. This uses naive AMPK that is activated during the assay with MK-8722; type: functional; conditions: 30 µM
[4] = target: Sialic acid-binding Ig-like lectin 9 (Homo sapiens) (UniProt Q9Y336); test: Hs-Siglec9 ALPHAscreen SOP 20170721; conditions: 10 µM
Trypanosoma cruzi = test: Trypanosoma cruzi phosphomannomutase and mannose-1-phosphate guanylyltransferase assay; type: functional; conditions: 10 µM
[5] = target: T2, Arginase-2, mitochondrial (Homo sapiens) (UniProt P78540); test: in vitro enzyme assay to detect the production of urea directly proportional to the activity of Arginase II; type: functional; conditions: 33.3 µM; further: in the data most compounds retested in dose-response had high values
T2 sequence (whole entry): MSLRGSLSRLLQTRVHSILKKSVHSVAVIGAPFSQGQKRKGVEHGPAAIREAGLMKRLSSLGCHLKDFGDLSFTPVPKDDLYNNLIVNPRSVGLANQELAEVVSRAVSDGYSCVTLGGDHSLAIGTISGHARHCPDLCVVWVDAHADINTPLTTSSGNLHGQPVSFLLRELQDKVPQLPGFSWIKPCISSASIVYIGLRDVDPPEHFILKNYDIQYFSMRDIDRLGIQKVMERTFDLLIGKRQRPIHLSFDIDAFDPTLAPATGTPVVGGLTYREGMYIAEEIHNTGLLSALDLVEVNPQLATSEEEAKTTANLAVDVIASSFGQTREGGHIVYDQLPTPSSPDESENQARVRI

[6] = target: T3, Proteasome subunit beta (Trypanosoma cruzi) (UniProt O96673); test: Trypanosoma cruzi proteasome chymotrypsin-like activity (TcProtChymo) assay.; further: in the data most compounds retested in dose-response had high values; type: functional; conditions: 9.37 µM
T3 sequence (whole entry): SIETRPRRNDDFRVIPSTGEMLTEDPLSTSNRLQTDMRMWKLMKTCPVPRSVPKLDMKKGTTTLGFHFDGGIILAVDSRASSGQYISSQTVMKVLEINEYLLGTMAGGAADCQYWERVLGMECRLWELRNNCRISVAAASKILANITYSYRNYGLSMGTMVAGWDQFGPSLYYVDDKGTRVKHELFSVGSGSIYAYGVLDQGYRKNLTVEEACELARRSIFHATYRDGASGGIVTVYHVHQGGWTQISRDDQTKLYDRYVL

Homo sapiens = species: Homo sapiens; test: To identify inhibition of the IFN signalling (Jak-Stat) pathway via expression of an eGFP reporter gene under the control of an IFN-stimulated response element (ISRE) containing MxA promoter.; type: functional; conditions: 30 µM
[7] = target: T4, Tyrosyl-tRNA synthetase, putative (Trypanosoma cruzi (strain CL Brener)) (UniProt Q4DSP6); test: Trypanosoma cruzi tyrosyl tRNA synthetase (TcYRS) _High Tyrosine SOP; type: functional; conditions: 30 µM; further: in the data most compounds retested in dose-response had high values
T4 sequence (whole entry): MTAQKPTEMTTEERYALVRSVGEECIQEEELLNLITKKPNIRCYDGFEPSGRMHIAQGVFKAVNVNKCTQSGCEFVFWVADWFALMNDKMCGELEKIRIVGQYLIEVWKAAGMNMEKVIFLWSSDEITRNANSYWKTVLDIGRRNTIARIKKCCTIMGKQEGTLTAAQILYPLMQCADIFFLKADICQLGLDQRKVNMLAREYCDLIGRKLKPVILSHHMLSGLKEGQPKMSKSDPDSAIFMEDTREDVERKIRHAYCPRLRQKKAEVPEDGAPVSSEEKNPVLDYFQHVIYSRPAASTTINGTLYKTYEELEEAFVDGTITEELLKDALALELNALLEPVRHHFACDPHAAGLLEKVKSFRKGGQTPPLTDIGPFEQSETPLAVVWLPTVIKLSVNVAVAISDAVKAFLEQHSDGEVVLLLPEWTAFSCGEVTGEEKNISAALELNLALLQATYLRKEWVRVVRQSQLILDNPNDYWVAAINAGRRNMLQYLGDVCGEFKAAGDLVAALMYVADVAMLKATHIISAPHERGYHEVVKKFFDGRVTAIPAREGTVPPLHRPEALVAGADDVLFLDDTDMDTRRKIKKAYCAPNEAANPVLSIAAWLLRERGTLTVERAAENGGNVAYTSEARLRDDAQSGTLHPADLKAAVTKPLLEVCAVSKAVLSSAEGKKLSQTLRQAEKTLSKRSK

[8] = target: T4, Tyrosyl-tRNA synthetase, putative (Trypanosoma cruzi (strain CL Brener)); test: Trypanosoma cruzi tyrosyl tRNA synthetase (TcYRS) SOP; type: functional; conditions: 30 µM
[9] = target: Chromo domain-containing protein 1 (Saccharomyces cerevisiae (strain ATCC 204508 / S288c) (Baker's yeast)) (UniProt P32657); test: ScCHD-1 Enzyme Inhibition Assay; type: functional; conditions: 30 µM; further: in the data most compounds retested in dose-response had high values
Chain of Chromo domain-containing protein 1 (Saccharomyces cerevisiae (strain ATCC 204508 / S288c) (Baker's yeast)) (P32657 whole entry, the tested form may be a part): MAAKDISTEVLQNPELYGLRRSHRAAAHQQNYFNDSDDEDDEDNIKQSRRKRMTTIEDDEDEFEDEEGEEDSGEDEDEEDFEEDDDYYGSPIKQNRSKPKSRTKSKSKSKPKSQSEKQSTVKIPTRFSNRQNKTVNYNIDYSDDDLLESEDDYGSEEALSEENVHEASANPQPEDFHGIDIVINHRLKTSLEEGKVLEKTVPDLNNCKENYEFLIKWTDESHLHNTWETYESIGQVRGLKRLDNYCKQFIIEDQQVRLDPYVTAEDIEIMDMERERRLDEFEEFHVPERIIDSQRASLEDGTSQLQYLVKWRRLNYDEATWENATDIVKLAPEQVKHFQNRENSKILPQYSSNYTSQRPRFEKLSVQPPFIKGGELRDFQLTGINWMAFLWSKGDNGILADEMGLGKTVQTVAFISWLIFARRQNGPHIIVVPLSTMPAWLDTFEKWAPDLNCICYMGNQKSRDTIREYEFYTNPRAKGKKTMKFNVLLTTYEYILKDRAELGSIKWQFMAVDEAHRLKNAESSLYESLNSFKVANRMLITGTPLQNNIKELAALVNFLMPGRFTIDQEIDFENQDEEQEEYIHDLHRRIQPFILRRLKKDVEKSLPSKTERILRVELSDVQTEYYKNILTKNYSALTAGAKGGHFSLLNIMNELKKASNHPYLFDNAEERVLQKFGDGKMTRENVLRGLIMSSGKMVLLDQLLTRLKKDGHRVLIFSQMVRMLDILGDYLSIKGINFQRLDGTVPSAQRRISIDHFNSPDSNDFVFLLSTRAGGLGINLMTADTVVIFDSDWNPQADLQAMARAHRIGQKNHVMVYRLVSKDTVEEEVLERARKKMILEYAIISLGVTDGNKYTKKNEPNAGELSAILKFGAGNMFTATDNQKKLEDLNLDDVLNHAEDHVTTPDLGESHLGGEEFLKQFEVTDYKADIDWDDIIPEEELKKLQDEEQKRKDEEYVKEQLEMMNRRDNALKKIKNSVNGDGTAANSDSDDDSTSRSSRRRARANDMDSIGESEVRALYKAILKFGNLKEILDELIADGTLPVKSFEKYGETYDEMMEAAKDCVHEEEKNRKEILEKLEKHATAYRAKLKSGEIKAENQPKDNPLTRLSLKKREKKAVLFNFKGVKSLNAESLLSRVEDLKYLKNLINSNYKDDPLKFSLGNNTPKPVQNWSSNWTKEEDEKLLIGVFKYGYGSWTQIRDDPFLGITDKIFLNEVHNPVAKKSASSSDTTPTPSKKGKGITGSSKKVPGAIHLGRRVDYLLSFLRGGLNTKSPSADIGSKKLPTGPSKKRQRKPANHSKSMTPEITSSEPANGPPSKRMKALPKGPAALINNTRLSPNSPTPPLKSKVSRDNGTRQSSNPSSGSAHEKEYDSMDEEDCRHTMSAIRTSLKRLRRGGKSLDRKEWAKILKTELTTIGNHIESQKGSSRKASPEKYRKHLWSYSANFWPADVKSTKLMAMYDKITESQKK

Chain of Protein translocase subunit SecA (Escherichia coli (strain K12)) (P10408 whole entry): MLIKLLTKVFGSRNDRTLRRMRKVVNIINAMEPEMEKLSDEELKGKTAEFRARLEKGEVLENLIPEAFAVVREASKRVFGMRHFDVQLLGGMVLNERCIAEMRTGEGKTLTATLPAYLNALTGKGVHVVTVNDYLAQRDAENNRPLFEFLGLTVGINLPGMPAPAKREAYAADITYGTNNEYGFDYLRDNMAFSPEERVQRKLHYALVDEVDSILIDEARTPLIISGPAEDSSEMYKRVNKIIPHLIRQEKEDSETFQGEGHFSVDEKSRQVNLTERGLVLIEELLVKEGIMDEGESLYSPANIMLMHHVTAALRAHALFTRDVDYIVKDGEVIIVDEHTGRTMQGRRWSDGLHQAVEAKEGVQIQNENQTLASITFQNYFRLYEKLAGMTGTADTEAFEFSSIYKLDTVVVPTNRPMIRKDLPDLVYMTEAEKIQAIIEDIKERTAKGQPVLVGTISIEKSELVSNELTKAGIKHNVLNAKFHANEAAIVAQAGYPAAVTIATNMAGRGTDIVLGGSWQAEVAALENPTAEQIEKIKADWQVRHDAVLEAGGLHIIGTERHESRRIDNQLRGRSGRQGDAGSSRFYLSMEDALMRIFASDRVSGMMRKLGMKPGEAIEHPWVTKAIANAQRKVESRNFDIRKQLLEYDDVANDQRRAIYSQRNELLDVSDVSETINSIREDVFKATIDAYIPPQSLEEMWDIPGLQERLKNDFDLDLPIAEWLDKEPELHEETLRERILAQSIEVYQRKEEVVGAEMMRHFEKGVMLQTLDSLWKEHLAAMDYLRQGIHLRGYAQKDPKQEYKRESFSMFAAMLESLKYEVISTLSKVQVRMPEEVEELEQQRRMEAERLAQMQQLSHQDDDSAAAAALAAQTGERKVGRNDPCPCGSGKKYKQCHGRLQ
Chain of Sialic acid-binding Ig-like lectin 9 (Homo sapiens) (Q9Y336 whole entry): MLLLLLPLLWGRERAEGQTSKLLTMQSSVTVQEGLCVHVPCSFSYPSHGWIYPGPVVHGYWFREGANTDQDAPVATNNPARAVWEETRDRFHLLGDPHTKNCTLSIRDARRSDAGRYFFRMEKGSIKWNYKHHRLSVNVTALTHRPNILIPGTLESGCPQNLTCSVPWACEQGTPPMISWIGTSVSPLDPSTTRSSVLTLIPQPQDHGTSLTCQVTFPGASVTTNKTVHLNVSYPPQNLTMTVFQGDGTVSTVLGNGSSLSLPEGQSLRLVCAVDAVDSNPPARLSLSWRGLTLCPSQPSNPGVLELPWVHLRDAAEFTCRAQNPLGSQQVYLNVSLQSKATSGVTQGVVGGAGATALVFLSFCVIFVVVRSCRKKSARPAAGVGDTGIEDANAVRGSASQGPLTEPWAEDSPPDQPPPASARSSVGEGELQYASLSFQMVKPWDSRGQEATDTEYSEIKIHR

Row | Structure (SMILES) | Percent Effect [1] [%] | Percent Effect [2] [%] | Percent Effect [3] [%] | Percent Effect [4] [%] | Percent Effect (Trypanosoma cruzi) [%] | Percent Effect [5] [%] | Percent Effect [6] [%] | Percent Effect (Homo sapiens) [%] | Percent Effect [7] [%] | Percent Effect [8] [%] | Percent Effect [9] [%]
1 | CCn1cc2c(n1)CN(Cc1ccoc1)CC2COCC1CC1 (stereo unspecified) | -5.08 | -10.8 | -0.58 | 2.38 | 6.64 | -1.67 | 7.69 | -8.7 | 11.9 | 8.54 | -4.61
2 | Cc1nc(C)n(CC2CCCCN2CC(=O)Nc2nncs2)n1 (stereo unspecified) | -8.22 | 2.67 | -1.04 | 1.02 | -2.04 | 2.6 | 2.79 | -3.85 | 2.73 | 11.1 | -5.05
3 | Cn1cc(N2CCC3(CCN(Cc4nccs4)C3)C2=O)cn1 (stereo unspecified) | -2.64 | 2.7 | 4.13 | -6.07 | -4.2 | 0.319 | 16.4 | -1.48 | 4.32 | 10.3 | -0.716
4 | Cc1cccc(-c2ccc(C(=O)NCC(C)(C)C(N)=O)c(=O)[nH]2)c1 | -5.4 | 2.7 | -7.65 | 17.1 | 2.92 | -2.81 | 5.41 | 0.882 | -0.493 | 11.1 | -14.8
5 | COCCOCC(=O)Nc1ccc(C)cc1F | -1.36 | 2.63 | 5.59 | -0.498 | 3.21 | 0 | 9.11 | -16.7 | 2.13 | 2.6 | 2.83
6 | CCc1ccc(C(=O)O)cc1S(=O)(=O)Nc1ccc(F)c(C#N)c1 | -2.04 | -2.7 | -11.6 | 10.6 | 3.87 | -0.802 | 1.08 | 7.96 | -2.46 | 1.24 | -2.76
7 | Cc1ccc(N2CCCC(NCc3ccsc3)C2)nn1 (stereo unspecified) | 1.41 | 13.5 | -7.55 | 2.96 | -6.7 | 1.6 | 8.29 | 11 | 4.43 | 16.1 | -7.21
8 | CC(C#N)CSc1ccccc1NCC(=O)NCc1ccccc1 (stereo unspecified) | -3.57 | -8.22 | 11.4 | 8.76 | 5.49 | 14.1 | 11.7 | 19.4 | -2.15 | -5 | -1.42
9 | CNC(=O)CS(=O)(=O)C1CCN(S(=O)(=O)c2ccccc2Br)CC1 | 1.17 | 0 | 4.03 | 13.4 | 4.5 | 5.46 | 2.31 | 26.1 | 1.07 | 2.5 | -0.751
10 | CCn1cnnc1C1CCN(C(=O)COc2ccccc2)CC1 | -7.35 | 13 | -3.46 | -2.33 | 4.6 | -0.21 | 5.74 | 7.87 | 4.76 | 11.8 | -22.2
11 | CC(C)n1ncc2c1NC(=O)CC21C(=O)Nc2c(Cl)cccc21 (stereo unspecified) | -1.42 | -1.33 | 3.7 | 7 | -0.393 | -6.87 | 0.185 | 34 | 1.06 | 2.56 | -2
